These results are taken from PubChem BioAssay AID2284167 (EPA ToxCast).

Inconclusive results are not listed. Calls of active or inactive are those of the source. How the source made its calls: active means hit-call score of the fitted dose curve at least 0.9, where 1 is the maximum; inconclusive means response in the unintended direction; inactive means score below 0.9.

The target in this experiment is human Neurotensin Receptor NT1 Agonism, NTSR1 (gene 4923) (UniProt P30989). The experiment can be described thus: ERF_FR_GPCR_hNTSR1: Eurofins (ERF) G Protein-Coupled Receptor (GPCR) Radioligand Binding LeadHunter Assay for human Neurotensin Receptor NT1 Agonism. The protocol: ERF_FR_GPCR_hNTSR1 is a biochemical, single-readout assay that uses extracted gene-proteins in a cell-free assay. Measurements were taken 1 hour after chemical dosing in a 96-well plate. See NT1 Human Neurotensin GPCR Binding (Agonist Radioligand) Assay, Cerep.ERF_FR_GPCR_hNTSR1 is an assay component calculated from the ERF_FR_GPCR_hNTSR1 assay. It is designed to measure radioligand binding using a type of binding reporter as detected by scintillation counting with radiometry technology.Data from the assay component ERF_FR_GPCR_hNTSR1 was analyzed at the assay endpoint, ERF_FR_GPCR_hNTSR1, in the positive analysis fitting direction relative to DMSO as the negative control and baseline of activity. Using a type of binding reporter, gain-of-signal activity can be used to understand changes in binding as they relate to gene NTSR1. To generalize the intended target to other relatable targets, this assay endpoint is annotated to the gpcr intended target family, where the subfamily is neurotensin.
Chain of human Neurotensin Receptor NT1 Agonism, NTSR1 (gene 4923) (P30989 whole entry, looked up): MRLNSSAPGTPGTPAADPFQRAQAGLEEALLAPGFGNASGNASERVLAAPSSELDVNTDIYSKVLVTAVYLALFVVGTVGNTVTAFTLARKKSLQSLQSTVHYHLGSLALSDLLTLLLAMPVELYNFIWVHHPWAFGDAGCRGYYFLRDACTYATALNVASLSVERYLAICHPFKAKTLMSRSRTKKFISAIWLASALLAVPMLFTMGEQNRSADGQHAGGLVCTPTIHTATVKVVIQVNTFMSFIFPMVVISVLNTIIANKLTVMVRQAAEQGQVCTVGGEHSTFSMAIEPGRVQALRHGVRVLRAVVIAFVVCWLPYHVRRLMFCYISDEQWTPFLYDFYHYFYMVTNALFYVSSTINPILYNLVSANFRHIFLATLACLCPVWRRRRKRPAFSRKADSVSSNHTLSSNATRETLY
Human cells are incubated for 60 minutes at 4 C with [125I]Tyr3-neurotensin ligand (0.05 nM) and neurotensin as control inhibitor. Test Sample Requirements: Minimum for 1) Screen: 60 ul of 10 mM stock -OR- 1 mg (pre-weighed) for 10 uM final testing. 2) Dose Response: 90 ul of 10 mM stock -OR- 1 mg (pre-weighed) for a top concentration at 10 uM.
`O=C(/C=C/c1ccc(O)cc1)CC(=O)/C=C/c1ccc(O)cc1`: the AC50 is 2990 nM (active).
